High-throughput results (PubChem)
Shown are actives, neighbours in structure and some others; about 3.5% of the full set was active somewhere.
MITF inh – inhibitors of human MITF; O75030; AID 1259374; actives 0.91% (n = 650,000); inhibition, % at 2.6 µM; AlphaScreen MITF homodimerization, bead proximity signal; in the data active = inhibition above about 50%;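 also: 0% = vehicle wells with protein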
FBW7 activator – activators of human E3 ligase FBW7; actives 0.13% (n = 650,000); normalized activity (activation), % at 26.1 µM; Q969H0; AID 1259310; AlphaScreen FBW7–phospho-cyclin E peptide binding, activator screen; in the data active = normalized activity above about 1.9%;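 also: purified mutant Fbw7 with reduced substrate affinity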
GPR151 activ – human GPR151 activation; Q8TDV0; PathHunter beta-arrestin GPR151 cells, luminescence; actives 1% (n = 650,000); activation, % at 11.2 µM; AID 1508602; in the data active = activation above about 4.9%;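 also: 0% = median of compound wells and 100% = cells with positive control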
TEAD-YAP inh – TEAD-YAP interaction inhibition; inhibition, % at 9.12 µM; actives 1.4% (n = 640,000); HEK-TIYL cells, TEAD-Gal4/YAP UAS-luciferase luminescence; in the data active = inhibition above about 32%;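 also: 0% = median of test compound wells and 100% = reference inhibitor wells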
GPR151 confirm – human GPR151 activation, confirmation screen; activation, % at 11.2 µM; GPR151 PathHunter beta-arrestin cells, luminescence, 90 min; % of EA-reagent control over plate median; 6,700 tested, under 10 active; shares compounds with GPR151 activ; AID 1508609;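 active = mean percent activation across replicates above the confirmation screen cutoff of 4.91%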
GPR119 counter – counter-screen for GPR151 activators: effect on human GPR119 | shares compounds with GPR151 activ | GPR119 PathHunter beta-arrestin cells, luminescence, 90 min; 0 = compound-well median, 100 = enzyme-acceptor control | activation, % at 11.2 µM | actives 0.3% (n = 6,700) | AID 1508611;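 active = mean percent activation in the counterscreen above 29.09%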;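 also: counterscreen on off-target GPR119 to flag nonselective hits from the GPR151 activator screen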
Target sequence (Q8TDV5 whole entry, looked up): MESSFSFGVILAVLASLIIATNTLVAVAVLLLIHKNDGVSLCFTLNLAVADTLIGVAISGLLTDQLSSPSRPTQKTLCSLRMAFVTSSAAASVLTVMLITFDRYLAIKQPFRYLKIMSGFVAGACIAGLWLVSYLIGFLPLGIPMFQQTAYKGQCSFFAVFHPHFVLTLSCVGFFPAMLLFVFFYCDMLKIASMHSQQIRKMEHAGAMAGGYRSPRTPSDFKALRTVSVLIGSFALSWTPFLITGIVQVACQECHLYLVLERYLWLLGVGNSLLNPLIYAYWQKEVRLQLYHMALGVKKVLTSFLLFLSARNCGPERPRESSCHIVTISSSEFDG
* hit, by the source's call; . = no result given.

SMILES	MITF inh	FBW7 activator	GPR151 activ	TEAD-YAP inh	GPR151 confirm	GPR119 counter
COC(=O)c1sc2nc(N)c(C#N)c(-c3ccc(Cl)cc3)c2c1N	5.1	-0.1	0.4	2.7	.	.
Cc1ccc(-c2cc(C(F)(F)F)n3ncc(C(=O)NC(C)C)c3n2)cc1	4.9	-0.1	5.0*	0.6	-0.3	-4.8
Cn1c(=O)c2c(SCC(=O)O)nc(-c3ccccc3Cl)nc2n(C)c1=O	-2.9	-0.2	4.9*	-2.1	-0.7	0.1
COc1cc(/C=C(/C#N)C(=O)Nc2ccc(O)cc2)cc(Br)c1OC	-6.1	0.0	3.7	0.3	.	.
O=C(CCNc1c(N2CCCC2)c(=O)c1=O)NC1CCCCCC1	0.6	-0.4	7.2*	-3.9	0.1	2.0
Cc1ccc(N=NNc2cccc([N+](=O)[O-])c2)cc1	-3.8	0.1	5.9*	-4.0	-0.2	-6.1
CN1CCCN(Cc2ccc(Cl)c(Cl)c2)CC1	31.9	-0.3	0.4	8.8	.	.
O=C1CCCC2=C1C(c1ccc(F)c(Oc3ccccc3)c1)Nc1ccc(C(=O)c3ccccc3)cc1N2 (centres undefined)	2.3	-0.1	1.6	8.3	.	.
CN(CC(=O)NC1CCCCCC1)S(=O)(=O)c1ccccc1	7.3	0.0	8.6*	-13.7	0.0	1.7
CCCN(CCC)C(=O)CSc1nc2nc(C)c(Cc3ccccc3C)c(C)n2n1	9.3	0.0	5.0*	12.7	-0.1	2.3
CN1CCN(C(=O)/C=C/c2c(Cl)cccc2Cl)CC1	6.1	0.0	7.2*	3.0	0.1	5.2
Cc1cc2oc(=O)cc(C)c2cc1[N+](=O)[O-]	4.6	0.1	0.1	6.8	.	.
Cn1cccc1CN(Cc1cccs1)C(=O)/C=C/c1ccco1	23.4	-0.1	-1.2	-10.5	.	.
CC(C)C(C)NC(=O)CSc1nnc(COc2ccccc2Cl)o1 (centres undefined)	8.2	0.1	7.7*	9.5	-0.7	-2.5
CC(C)(C)OC(=O)N1CCC[C@@H]1C(=O)Nc1ccc2[nH]ncc2c1	19.2	0.0	5.8*	-2.6	-0.2	-6.0
COc1ccc(-c2ncccc2O)cc1	11.0	1.5	5.2*	-43.9	0.1	-1.9
Cc1ccc2c(Cl)c(C(=O)NCc3ccccn3)sc2c1	14.5	-0.1	-0.6	-30.5	.	.
CN(C)c1ccc(C(=O)NN=C2CCCCC2)cc1	10.8	0.1	0.4	-31.1	.	.
COc1ccc(-c2cc(-c3ccccc3)nc3sc(C(=O)c4ccc(Cl)cc4)c(N)c23)cc1	5.2	0.0	0.9	3.5	.	.
COc1cc(NC(=S)N2CCC(C(N)=O)CC2)cc(OC)c1	-12.1	-0.4	7.5*	5.4	0.3	-9.8
Cn1c(SCC(=O)NCc2cccs2)nnc1-c1cccs1	8.1	-0.1	-0.5	9.9	.	.
Cc1ccsc1/C=C(/C#N)C(=O)NCc1ccccc1	8.3	0.1	-0.8	-10.8	.	.
CS(=O)(=O)N1CCN(C(=S)NCc2ccc(Cl)cc2)CC1	12.5	0.2	6.8*	5.6	0.3	1.9
COc1ccc(CNCc2cc(NC(=O)c3ccccn3)cc(C(=O)N(C)C)c2)cc1	-20.6	0.1	-0.4	-1.6	.	.
C=CCC1C=CCC(CC=C)N1C(=O)c1ccccc1[N+](=O)[O-] (centres undefined)	-3.7	-0.3	9.2*	1.1	0.3	-1.6
SMILES	MITF inh	FBW7 activator	GPR151 activ	TEAD-YAP inh	GPR151 confirm	GPR119 counter
CCn1c(SCC(=O)Nc2cc(OC)cc(OC)c2)nnc1-c1cccs1	-0.6	1.0	5.5*	18.2	0.1	-0.4
Cc1ccc(N(CC(=O)NCCSc2ccc(Cl)cc2)S(C)(=O)=O)cc1	8.2	-0.2	0.1	1.7	.	.
Cc1cccc(C(=O)Nc2ccc(C)cc2[N+](=O)[O-])c1	8.5	-0.1	1.1	-11.3	.	.
CC(C)N(Cc1cnn(C)c1)C(=O)CCc1nnc(CCc2ccccc2)o1	2.8	0.1	2.7	-7.0	.	.
COc1ccc(C(C)=O)cc1CN(C)C	5.2	-0.4	6.6*	-7.9	1.9	2.8
CC(C)N(C)C(=O)C1CC(=O)c2sc(NC(=O)c3ccccc3)nc2C1 (centres undefined)	10.8	0.5	6.4*	4.1	0.2	10.5
